These results are taken from PubChem BioAssay.

SMILES strings stand for the structures. A number with no mark means an inactive call. For some of these results: Potency and affinity values are given separately. The source made the active and inactive calls. Unless noted, the rule behind the calls is not given here.

The nature of test [1]: antimalarial activity against Dd2 strain (AID 2302;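 active = growth inhibition above 50% at the single 2 µM test dose, taken to imply half-maximal potency below 2 µM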;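 note: 0% = DMSO untreated growth and 100% = chloroquine plus artemisinin killed control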). Particulars: P. falciparum Dd2 in RBCs, LDH growth readout, 72 h; at 2 µM; hits give high values.
Test [2] is described as follows: human hepatoma cell viability loss – ATP luminescence, cytotoxicity control for P. falciparum antimalarial project, primary screen (AID 2303;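 active = inhibition above 50%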;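 note: 0% = DMSO wells and 100% = digitonin-killed cells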). Particulars: HepG2 viability, 24-48 h, at 10 µM, hits give high values.
The target of test [3] is L-lactate dehydrogenase (Plasmodium falciparum (isolate CDC / Honduras)) (UniProt Q27743). The test can be described thus: PfLDH activity inhibition – cell lysate, 3D7 strain, counter-screen for P. falciparum growth inhibition project (AID 2304).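 Note: 0% = vehicle and 100% = reference inhibitor.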 Conditions: P. falciparum 3D7 crude extract, LDH APAD/NBT absorbance; at 2 µM; hits give high values.
Test [4] can be described thus: inhibition of 3D7 malaria parasite growth – strain 3D7 (AID 2306).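 Note: 0% = DMSO wells and 100% = chloroquine plus artemisinin control wells.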 Conditions: P. falciparum 3D7 erythrocytic growth, LDH absorbance, 72 h; at 2 µM; hits give high values.
Test [5] addresses Calcium-dependent protein kinase 1 (Plasmodium falciparum (isolate 3D7)) (UniProt P62344). Description: PfCDPK1 kinase inhibitors, biochemical, TCAMS library (AID 1159585; cut-off not given, nearly all actives have IC50 up to about 0.98 µM;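 note: inhibitors leave more ATP so luminescence rises with inhibition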). Conditions: recombinant PfCDPK1, Kinase-Glo ATP depletion luminescence.
The target in test [6] is Plasmodium falciparum protein kinase 6 (PK6, PF3D7_1337100) (UniProt Q8IDW1). Description: PfPK6 kinase inhibitors, biochemical, TCAMS library (AID 1159586). Particulars: recombinant PfPK6, Kinase-Glo ATP depletion luminescence.
Test [7] addresses Protein kinase 7 (PK7), Plasmodium falciparum 3D7 (PF3D7_0213400) (UniProt Q7YTF7). The test can be described thus: inhibition of Plasmodium PK7 catalytic activity – biochemical, TCAMS antimalarial set, Kinase-Glo luminescence (AID 1159587). Particulars: recombinant PfPK7, Kinase-Glo ATP depletion luminescence.
Test [8] addresses Calcium-dependent protein kinase 4 (Plasmodium falciparum (isolate 3D7)) (UniProt Q8IBS5). Description: PfCDPK4 kinase inhibitors, biochemical, TCAMS library (AID 1159588; cut-off not given, nearly all actives have IC50 up to about 0.91 µM). Conditions: recombinant PfCDPK4, Kinase-Glo ATP depletion luminescence.

Calcium-dependent protein kinase 4 (Plasmodium falciparum (isolate 3D7)), sequence (Q8IBS5 whole entry, looked up): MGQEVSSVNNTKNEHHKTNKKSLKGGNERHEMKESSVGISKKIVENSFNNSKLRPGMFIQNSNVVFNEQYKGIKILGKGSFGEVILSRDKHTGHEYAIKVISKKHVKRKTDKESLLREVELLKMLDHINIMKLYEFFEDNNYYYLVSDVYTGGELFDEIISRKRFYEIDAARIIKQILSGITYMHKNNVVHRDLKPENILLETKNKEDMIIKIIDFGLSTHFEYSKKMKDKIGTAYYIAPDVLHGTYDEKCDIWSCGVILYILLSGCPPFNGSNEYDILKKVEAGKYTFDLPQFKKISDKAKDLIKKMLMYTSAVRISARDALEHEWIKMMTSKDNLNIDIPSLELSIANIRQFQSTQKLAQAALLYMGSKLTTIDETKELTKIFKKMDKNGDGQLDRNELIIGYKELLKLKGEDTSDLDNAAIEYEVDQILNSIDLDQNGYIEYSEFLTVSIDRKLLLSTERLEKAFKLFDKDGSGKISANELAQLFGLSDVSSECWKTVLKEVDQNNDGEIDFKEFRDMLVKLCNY
Protein kinase 7 (PK7), Plasmodium falciparum 3D7 (PF3D7_0213400), sequence (Q7YTF7 1-343): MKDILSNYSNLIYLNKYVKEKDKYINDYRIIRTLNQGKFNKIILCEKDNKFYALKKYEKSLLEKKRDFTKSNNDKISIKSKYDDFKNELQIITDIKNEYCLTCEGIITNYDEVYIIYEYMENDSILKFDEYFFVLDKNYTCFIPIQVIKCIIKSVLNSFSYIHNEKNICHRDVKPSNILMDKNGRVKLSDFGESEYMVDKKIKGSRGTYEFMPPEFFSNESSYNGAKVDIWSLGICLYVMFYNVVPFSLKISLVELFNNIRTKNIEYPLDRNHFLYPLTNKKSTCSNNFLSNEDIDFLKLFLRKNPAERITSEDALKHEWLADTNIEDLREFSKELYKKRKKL
Plasmodium falciparum protein kinase 6 (PK6, PF3D7_1337100), sequence (Q8IDW1 1-305): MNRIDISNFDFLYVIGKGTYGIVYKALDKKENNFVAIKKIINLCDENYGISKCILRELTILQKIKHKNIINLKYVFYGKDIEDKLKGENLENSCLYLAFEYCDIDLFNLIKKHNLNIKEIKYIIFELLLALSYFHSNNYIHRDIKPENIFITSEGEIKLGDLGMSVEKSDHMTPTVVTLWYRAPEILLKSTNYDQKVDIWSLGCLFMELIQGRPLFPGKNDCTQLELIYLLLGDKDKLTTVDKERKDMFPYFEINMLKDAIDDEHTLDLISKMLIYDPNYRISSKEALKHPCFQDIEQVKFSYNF
L-lactate dehydrogenase (Plasmodium falciparum (isolate CDC / Honduras)), sequence (Q27743 whole entry, looked up): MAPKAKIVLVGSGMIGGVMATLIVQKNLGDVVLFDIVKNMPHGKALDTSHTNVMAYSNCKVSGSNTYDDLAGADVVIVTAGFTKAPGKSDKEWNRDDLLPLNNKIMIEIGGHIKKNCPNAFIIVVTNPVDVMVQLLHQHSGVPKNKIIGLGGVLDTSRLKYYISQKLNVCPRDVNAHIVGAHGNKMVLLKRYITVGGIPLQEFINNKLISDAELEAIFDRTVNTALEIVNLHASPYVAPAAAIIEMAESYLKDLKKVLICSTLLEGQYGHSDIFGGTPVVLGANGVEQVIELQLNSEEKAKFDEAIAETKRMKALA
Calcium-dependent protein kinase 1 (Plasmodium falciparum (isolate 3D7)), sequence (P62344 whole entry, looked up): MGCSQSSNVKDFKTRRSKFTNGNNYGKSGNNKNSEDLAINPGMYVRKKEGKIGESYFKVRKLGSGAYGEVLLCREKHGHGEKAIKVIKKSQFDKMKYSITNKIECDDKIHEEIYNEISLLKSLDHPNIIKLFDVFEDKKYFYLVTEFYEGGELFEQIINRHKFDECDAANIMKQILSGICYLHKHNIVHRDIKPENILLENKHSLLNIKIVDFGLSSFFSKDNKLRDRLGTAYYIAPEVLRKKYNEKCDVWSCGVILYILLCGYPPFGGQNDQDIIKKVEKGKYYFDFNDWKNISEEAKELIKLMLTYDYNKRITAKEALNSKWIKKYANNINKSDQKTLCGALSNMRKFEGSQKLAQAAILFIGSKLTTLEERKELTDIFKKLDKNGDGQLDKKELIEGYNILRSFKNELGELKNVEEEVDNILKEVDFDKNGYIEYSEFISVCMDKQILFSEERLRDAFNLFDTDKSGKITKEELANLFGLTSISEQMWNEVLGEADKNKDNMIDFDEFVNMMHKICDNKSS

Regarding `CCCC1N=C(N)N=C(N)N1c1ccc(Cl)cc1` (stereo not given), the results for the growth inhibition in test [1] and in test [4] were -2% and 96% (active), respectively. Moreover, the inhibition in test [2] is 14%; in test [3], 5%. In addition, the outcome in test [5], in test [6], in test [7] and in test [8] was inactive.
For `Cc1cc(NC(=O)c2cccs2)ccc1OC1CCN(Cc2ccc(C#N)cc2)CC1`, the growth inhibition in test [1] is 92% (active); in test [4], 94% (active). The results for the inhibition in test [2] and in test [3] were 34% and 4%, respectively. Also, the result in test [5], in test [6], in test [7] and in test [8] was inactive.
For `C[C@@H](CNc1ccnc(Nc2ccc3[nH]c(=O)[nH]c3c2)n1)c1ccccc1`, the growth inhibition is 1% in test [1] and 100% (active) in test [4]. For the same compound, the inhibition in test [2] is 42%; in test [3] it was -3%. The outcome in test [5], in test [6], in test [7] and in test [8] was inactive.
Consider `CN1CCC(COc2ccc(CN3CCC(NC(=O)c4cccc(Cl)c4)CC3)cc2)CC1`, for which the growth inhibition in test [1] was 13%; in test [4], 94% (active). Besides, the inhibition in test [2] is 16%; in test [3] it was -2%. Also, the outcome in test [5], in test [6], in test [7] and in test [8] was inactive.
Take `COc1cccc(C2=CC(C)(C)Oc3cc(OCCN(C)C)ccc32)c1`: the results for the growth inhibition in test [1] and in test [4] were 96% (active) and 97% (active), respectively. In addition, the inhibition in test [2] was 57% (active); in test [3], -4%. Besides, the result in test [5], in test [6], in test [7] and in test [8] was inactive.
Turning to `Cc1noc(C)c1-c1ccc2c(Nc3ccccc3N3CCOCC3)c(C(=O)NCc3ccccc3)cnc2c1`, the growth inhibition in test [1] was 6%; in test [4] it was 91% (active). Moreover, the results for the inhibition in test [2] and in test [3] were 23% and -2%, respectively. Also, the outcome in test [5], in test [6], in test [7] and in test [8] was inactive.
As for `COc1cc2c(cc1NC(=O)CN1CCN(C(=O)c3ccco3)CC1)oc1ccccc12`, the growth inhibition in test [1] and in test [4] was 96% (active) in each case. In addition, the values for the inhibition in test [2] and in test [3] were 13% and -2%, respectively. In addition, the outcome in test [5], in test [6], in test [7] and in test [8] was inactive.
Consider `Cc1cc2nc(-c3ccc(SCC(=O)Nc4ccc5c(c4)OCCO5)nc3)[nH]c2cc1C`, for which the figures for the growth inhibition in test [1] and in test [4] were 6% and 85% (active), respectively. For the same compound, the values for the inhibition in test [2] and in test [3] were 17% and 9%, respectively. Moreover, the result in test [5], in test [6], in test [7] and in test [8] was inactive.
Regarding `Cc1cccc2[nH]c(-c3ccc(-c4cccc(NC(=O)Nc5cccc(C#N)c5)c4)cc3)nc12`, the growth inhibition in test [1] was 86% (active); in test [4], 102% (active). Moreover, the inhibition in test [2] was 25%; in test [3], 7%. Moreover, the result in test [5], in test [6], in test [7] and in test [8] was inactive.
For `Cc1nc2ccc3ccc(CNc4ccc5c(c4)CN([C@@H](CCC(=O)O)C(=O)O)C5=O)cc3c2c(=O)[nH]1`, the growth inhibition in test [1] was 95% (active); in test [4], 94% (active). The inhibition was 41% in test [2] and 2% in test [3]. Further, the result in test [5], in test [6], in test [7] and in test [8] was inactive.
As to `OC1CCCN(Cc2ccc(-c3ccc(-c4nc5ccc(F)cc5[nH]4)cc3)cc2)C1` (stereo not given), the figures for the growth inhibition in test [1] and in test [4] were 79% (active) and 100% (active), respectively. Besides, the results for the inhibition in test [2] and in test [3] were 55% (active) and 2%, respectively. Further, the outcome in test [5], in test [6], in test [7] and in test [8] was inactive.
Consider `CC(Cc1ccc(CN2CCN(Cc3ccccc3)CC2)cc1)NCC(O)c1cccc(C(F)(F)F)c1` (stereo not given), for which the growth inhibition in test [1] was 98% (active); in test [4], 97% (active). For the same compound, the figures for the inhibition in test [2] and in test [3] were 51% (active) and -7%, respectively. For the same compound, the outcome in test [5], in test [6], in test [7] and in test [8] was inactive.
As to `CC(C)(C)c1ccc(CN2CCC(CNC(=O)c3cc(-c4cccc(F)c4)cs3)C2)cc1` (stereo not given), the growth inhibition in test [1] is 55% (active); in test [4], 100% (active). Further, the results for the inhibition in test [2] and in test [3] were 32% and 3%, respectively. Further, the outcome in test [5], in test [6], in test [7] and in test [8] was inactive.
`Cc1ccc2sc(N(CCCn3ccnc3)C(=O)c3ccco3)nc2c1C`: the growth inhibition in test [1] was 98% (active); in test [4], 93% (active). Further, the inhibition in test [2] was 9%; in test [3], -2%. The result in test [5], in test [6], in test [7] and in test [8] was inactive.
As to `NC1=NC2(CCCCC2)N(OCCCOc2cc(Cl)c(Cl)cc2Cl)C(N)=N1`, the growth inhibition was 98% (active) in test [1] and 94% (active) in test [4]. For the same compound, the inhibition in test [2] is 62% (active); in test [3], -11%. In addition, the result in test [5], in test [6], in test [7] and in test [8] was inactive.
For `Nc1c2c(nc3ccc(Oc4ccc(Cl)cc4)cc13)CCCC2`, the values for the growth inhibition in test [1] and in test [4] were 65% (active) and 100% (active), respectively. In addition, the inhibition in test [2] is 42%; in test [3], -8%. Moreover, the result in test [5], in test [6], in test [7] and in test [8] was inactive.
As for `Cc1cccc2[nH]c(-c3ccc(-c4ccc(NC(=O)Nc5ccc(Cl)c(Cl)c5)cc4)cc3)nc12`, the growth inhibition in test [1] was 100% (active); in test [4] it was 101% (active). In addition, the inhibition in test [2] was 37%; in test [3], 0%. Moreover, the outcome in test [5], in test [6], in test [7] and in test [8] was inactive.
On to `COc1ccc(Cl)cc1N1CCN(CCCNC(=O)c2ccc(-c3nc4cc(Cl)c(F)cc4[nH]3)cc2)CC1`, for which the growth inhibition in test [1] is 98% (active); in test [4], 101% (active). The figures for the inhibition in test [2] and in test [3] were 3% and 6%, respectively. Also, the outcome in test [5], in test [6], in test [7] and in test [8] was inactive.
`Clc1ccccc1OCc1ccccn1`: the growth inhibition in test [1] is 2%; in test [4] it was 85% (active). Besides, the values for the inhibition in test [2] and in test [3] were 2% and -3%, respectively. In addition, the outcome in test [5], in test [6], in test [7] and in test [8] was inactive.
For `COc1ccc(NC(=O)/C=C/c2ccccc2Cl)cc1OCCN1CCC(c2nc3ccccc3[nH]2)CC1`, the growth inhibition in test [1] is 16%; in test [4] it was 92% (active). The inhibition in test [2] was 35%; in test [3], -6%. Moreover, the result in test [5], in test [6], in test [7] and in test [8] was inactive.
